According to PubChem BioAssay (Tox21):
Results filed as inconclusive are left out. Unmarked numbers belong to inactive results. Activity calls are given as the source filed them. Calls follow the shape of the dose curve; as a rule, active = well fitted cell-killing curve with a large enough effect in the repeat runs; inconclusive = weak or mixed curves, or effect the other way; inactive = flat fitted curve, though single readings scatter.

assay: qHTS RealTime-Glo MT Cell Viability Assay in HEK293 cells - 0 hour (AID 1224880); details: RealTime-Glo luminescence; series mostly up to 76.8 µM; activity change, negative = cytotoxicity: at the top concentration; also: nearly all actives have a fitted effect of over 45% in size; as to activity change, negative = cytotoxicity: top concentration of the series differs between compounds
From the text: U.S. Tox21 Program National Center for Advancing Translational Sciences [NCATS] NIH Chemical Genomics Center [NCGC] U.S. Environmental Protection Agency [EPA] National Institutes of Environmental Health Sciences [NIEHS] National Toxicology Program [NTP] U.S. Food and Drug Administration [FDA] Tox21 Assay Overview: Measure of cell viability is critical in the cell-base assay. Analysis of cell viability is necessary for the characterization of cell responses to cytotoxic drugs and environmental stress. A RealTime-Glo MT Cell Viability Assay to monitor cell viability in real time of continues cell culture during 40 hours of compound treatment was used to screen Tox21 10K library compounds in Hek293 cells. The RealTime-Glo MT Cell Viability Assay is a nonlytic, homogeneous, bioluminescent method to measure cell viability in real time using a simple, plate-based method. The assay involves adding NanoLuc luciferase and a cell-permeant prosubstrate to cells in culture. Viable cells reduce the proprietary prosubstrate to generate a substrate for NanoLuc luciferase. This substrate diffuses from cells into the surrounding culture medium, where it is rapidly used by the NanoLuc Enzyme to produce a luminescent signal. The signal correlates with the number of viable cells, making the assay well suited for cytotoxicity studies.
Tox21 Assay Protocol Summary: The mixture of Hek293 cell suspension and reagents were dispensed at 600cells/6 ul/well in 1536-well tissue culture treated black solid bottom plates using a Multidrop dispenser. After the assay plates were incubated at a 37 C/5% CO2 incubator for 5 hours, 23 nL of compounds dissolved in DMSO, positive and negative controls was transferred to the assay plate by a pintool work station. The plates were incubated at 37 C for 40 hours. The luminescence intensity were measured at 0h, 8h, 16h, 24h, 32h and 40h time points using ViewLux plate reader during compound treatment.
% is scaled to controls: 0 for no effect and ±100 for the full control effect; potency is read from the fitted curve at half-maximal effect.

Compound | activity change, negative = cytotoxicity | Potency
CC(C)(O)c1ccc(CNC(=O)c2cccnc2Oc2ccc3nonc3c2)cc1 | 19.2% | 
CCOC(=O)[C@H](CCc1ccccc1)N[C@@H](C)C(=O)N(CC(=O)O)C1Cc2ccccc2C1 | 15.3% [at 35.3 µM] | 
Cc1ccco1 | 3.96% | 
O=C(O)CCc1nc(-c2ccccc2)c(-c2ccccc2)o1 | -11.3% [at 35.3 µM] | 
CC(=O)[C@H]1[C@H](C#N)C[C@H]2[C@@H]3CC=C4C[C@@H](O)CC[C@]4(C)[C@H]3CC[C@@]21C | -3.3% [at 35.3 µM] | 
CCC1NC(=O)c2cc(S(N)(=O)=O)c(Cl)cc2N1 (stereo not given) | -4.13% [at 35.3 µM] | 
CCCCCCC(C)(C)C(=O)O | 6.34% | 
C=CC(=O)[O-].C=CC(=O)[O-].[Zn+2] | 0.206% | 
CC(C)C[C@H](NC(=O)[C@H](CCc1ccccc1)NC(=O)CN1CCOCC1)C(=O)N[C@@H](Cc1ccccc1)C(=O)N[C@@H](CC(C)C)C(=O)[C@@]1(C)CO1 | 5% [at 35.3 µM] | 
CCCCN(CCCC)C(C(N)=O)c1ccc(OC)cc1 (stereo not given) | 7.1% [at 35.3 µM] | 
CO/N=C(/C(=O)N[C@@H]1C(=O)N2C(C(=O)O)=C(COC(N)=O)CS[C@H]12)c1ccco1 | -6.53% | 
COc1cc(C(=O)NCCCCCC(=O)O)cc(OC)c1OC | 15.2% [at 35.3 µM] | 
O=C1NC(=O)c2cc([N+](=O)[O-])ccc21 | 1.33% | 
O=C(O)CCCCCCCCCCCBr | -16.4% | 
CCC(=O)C1CC(C(C)C)CC=C1C (stereo not given) | -2.25% | 
Nc1ncnc2c1ncn2[C@H]1CC[C@@H](CO)O1 | 13% | 
C[C@H]1c2cccc(O)c2C(O)=C2C(=O)[C@]3(O)C(O)=C(C(N)=O)C(=O)[C@@H](N(C)C)[C@@H]3[C@@H](O)[C@@H]21 | -2.7% [at 35.3 µM] | 
Oc1ccc(Cl)c2cccnc12 | -0.989% [at 35.3 µM] | 
O=C(OC(=O)c1ccccc1)c1ccccc1 | 0.258% | 
C[C@]1(Cn2ccnn2)[C@H](C(=O)O)N2C(=O)C[C@H]2S1(=O)=O | 8.06% [at 35.3 µM] | 

Compound | activity change, negative = cytotoxicity | Potency
CCCCCCCCN | -0.344% | 
C=CCc1ccccc1OCC(O)CNC(C)C (stereo not given) | 8.45% [at 35.3 µM] | 
O=C(/C=C/c1ccccc1)OCCc1ccccc1 | 3.76% | 
CCCCCCCCCI | -0.474% | 
O=C(O)CCC(=O)C(=O)O | -14.3% | 
O[C@@H]1CO[C@H]2[C@@H]1OC[C@@H]2O | 1.18% [at 35.3 µM] | 
CCCCCCCC/C=C\CCCCCCCCO | 2.1% | 
O=C1Cc2ccccc2N1c1c(Cl)cccc1Cl | -4.9% | 
CCC(=O)OC | -2.92% | 
COc1ccccc1Oc1c(NS(=O)(=O)c2ccc(C(C)(C)C)cc2)nc(-c2ncccn2)nc1OCCO | -0.693% [at 35.3 µM] | 
Cc1cc(C)c(N)cc1C | 0.588% | 
NNC(=O)CP(=O)(c1ccccc1)c1ccccc1 | -0.513% [at 35.3 µM] | 
Clc1cc(Cl)nc(Cl)n1 | -1.6% | 
CCOC(=O)c1ccc(OCCN2C[C@H](O)[C@@H](O)[C@H](O)[C@H]2CO)cc1 | 6.1% [at 35.3 µM] | 
COc1ccccc1N1CCN(CC(O)COc2cccc3ccccc23)CC1 (stereo not given) | -19.8% [at 35.3 µM] | 
CC(C)C=O | -0.972% | 
COC(=O)CCS | 0.648% | 
CC[N+](CC)(CCNC(=O)C(=O)NCC[N+](CC)(CC)Cc1ccccc1Cl)Cc1ccccc1Cl | -0.788% [at 35.3 µM] | 
CC(CC1c2ccccc2CCc2ccccc21)CN(C)C (stereo not given) | 23.1% [at 35.3 µM] | 
CC(C)(C)CC(=O)OCC(=O)[C@@]1(O)CC[C@H]2[C@@H]3CCC4=CC(=O)C=C[C@]4(C)[C@H]3[C@@H](O)C[C@@]21C |  | 7.56 µM (active)
